The full list was thinned out, with hits kept by preference.
HT1080 IDH1KD tx – HT-1080 IDH1 knockdown cell toxicity (counter line) | HT-1080 IDH1 knockdown viability, ATP luminescence, 48 h | Potency, µM (highest dose often 46.1 µM), without a hit: at the highest dose activity, negative = toxicity, usual class: cytotoxic | actives 2% (n = 360,000) | AID 686971;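 also: potency is read from the fitted curve at half-maximal effect; 0% = DMSO wells and -100% = cell-free medium wells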
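IDH1KD HT-1080 cells, 750/well, RPMI + 5% FBS; compound pinned after 2 h settling; 48 h, 37 °C; CellTiter-Glo luminescence; % activity normalised to DMSO and no-cell wells; curves fitted, classed by r2 and efficacy.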
IL1B secr inh – inhibitors of inflammasome signaling (IL-1 beta secretion); THP-1 LPS/ATP IL-1B secretion, AlphaLISA, 16 h; stronger effect = lower value; activity change, % at 57.5 µM; actives 4.7% (n = 360,000); in the data active = activity change below about -50%; inconclusive = mostly about -30% to -49%
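Secreted IL-1B measured by AlphaLISA bead assay after 16 h compound exposure of THP-1 cells; compounds (final up to 57.5 uM) added 1 h before LPS (250 ng/mL) and ATP (1.25 mM) stimulation; lower signal means less secretion.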
12-LOX inh – ALOX12 (human) lipoxygenase inhibition; purified 12hLO, xylenol orange hydroperoxide absorbance; Potency, µM (top dose mostly 108 µM), for the others: at the top dose activity change, negative = inhibition, actives largely listed as inhibitors; actives 1.1% (n = 580,000); AID 1671190; also: potency is read from the fitted curve at half-maximal effect
Target sequence (P18054 whole entry, looked up): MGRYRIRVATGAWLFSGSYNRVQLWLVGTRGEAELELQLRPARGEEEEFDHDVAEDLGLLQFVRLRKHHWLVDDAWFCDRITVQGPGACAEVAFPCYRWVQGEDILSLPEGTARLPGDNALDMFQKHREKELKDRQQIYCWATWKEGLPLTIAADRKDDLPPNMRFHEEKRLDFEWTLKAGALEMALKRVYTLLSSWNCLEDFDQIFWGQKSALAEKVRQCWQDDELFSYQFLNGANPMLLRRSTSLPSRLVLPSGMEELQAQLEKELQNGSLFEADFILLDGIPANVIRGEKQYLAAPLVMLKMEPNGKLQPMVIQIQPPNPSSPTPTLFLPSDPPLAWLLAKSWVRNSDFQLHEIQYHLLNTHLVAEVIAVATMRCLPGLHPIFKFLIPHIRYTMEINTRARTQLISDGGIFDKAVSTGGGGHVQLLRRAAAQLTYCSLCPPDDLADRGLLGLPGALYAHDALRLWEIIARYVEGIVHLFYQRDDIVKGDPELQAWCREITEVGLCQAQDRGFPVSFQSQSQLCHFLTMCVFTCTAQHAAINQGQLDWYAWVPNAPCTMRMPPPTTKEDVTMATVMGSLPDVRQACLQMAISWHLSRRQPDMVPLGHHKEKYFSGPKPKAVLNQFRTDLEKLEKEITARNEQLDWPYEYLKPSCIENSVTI
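Hydroperoxide product was detected by ferrous iron/xylenol orange as the 573 to 405 nm absorbance ratio. Arachidonic acid at 40 uM (final) was turned over for 30 min at room temperature by 150 nM human 12hLO, pH 7.0 Hepes buffer, after 15 min compound preincubation.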
TDP1 cell CPT – DT40-hTDP1 cell growth loss with CPT. chicken DT40 Tdp1-/-;hTDP1 cells + 20 nM CPT, ATP luminescence, 48 h. Potency, µM (highest dose often 46.2 µM), for the others: at the top dose activity change, negative = growth inhibition, usual class: inhibitors. actives 12% (n = 420,000). AID 686979; also: potency is read from the fitted curve at half-maximal effect; nearly all actives have a fitted effect of over 55% in size
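Chicken DT40 Tdp1-/- cells complemented with human TDP1, 400 cells/well, exposed to compounds plus 20 nM camptothecin for at least 48 h at 37 C; viability read as ATP content by CellTiter-Glo luminescence.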
HT1080NT lethal – kills 2HG-producing HT-1080-NT fibrosarcoma cells; HT-1080-NT fibrosarcoma viability, CellTiter-Glo ATP luminescence, 48 h; Potency, µM (doses to about 46.1 µM), for the others: at the highest dose activity, negative = less viability, most hits filed as cytotoxic; actives 1.6% (n = 360,000); AID 686970;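 also: NT is the 2HG producing partner of a matched IDH1 knockdown line; potency is read from the fitted curve at half-maximal effect; 0% = DMSO-treated cells and -100% = media-only wells without cells; nearly all actives have a fitted effect of over 55% in size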
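HT-1080-NT; 750 cells/well; 5% FBS RPMI; 48 h compound, 37 degrees C; CellTiter-Glo luminescence; curve fitting and curve-class assignment.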
TDP1 cell noCPT – qHTS for Inhibitors of human tyrosyl-DNA phosphodiesterase 1 (TDP1): qHTS in cells in absence of CPT; DT40 Tdp1-/- hTDP1 cells, no CPT, ATP luminescence, 48 h; Potency, µM (series often up to 46.2 µM), inactives show at the highest dose activity change, negative = growth inhibition, most hits filed as inhibitors; actives 15% (n = 420,000); also: potency is read from the fitted curve at half-maximal effect; nearly all actives have a fitted effect of over 55% in size
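Readout: luminescence from CellTiter-Glo after 30 min in the dark at RT. Cells: DT40 Tdp1-/- with stable hTDP1, 400/well. Exposure: compounds alone, ≥48 hr, 37 °C.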
An asterisk follows results filed as active; ? = inconclusive; . = not tested or not shown; [ ] = another dose, or the depositor's remark. Unless noted, calls follow the shape of the dose curve; as a rule, active = well fitted curve in the direction sought with a large enough effect; inconclusive = small, poorly fitted or top-dose-only effect, or another doubt; inactive = no such curve, though single readings can be large; an effect the other way counts as inactive or inconclusive. Unless noted, % is scaled to controls: 0 for no effect and ±100 for the full control effect.

SMILES	HT1080 IDH1KD tx	IL1B secr inh	12-LOX inh	TDP1 cell CPT	HT1080NT lethal	TDP1 cell noCPT
Cc1cccc(NC(=O)N2CCC(Oc3ncccc3C(=O)N3CCCCC3)C2)c1C (stereo not given)	.	.	9.0%	.	.	.
CC(=O)c1ccc(NS(=O)(=O)c2cc(-c3nc(-c4cccc(Cl)c4)no3)sc2C)cc1	.	.	-22.9%	.	.	.
Cc1ccc(C)c(NC(=S)NCCSc2ccc(Cl)cc2)c1	0.9%	?	28.2µM*	20.6µM*	?	16.4µM*
CCCCc1nn2c(=O)cc(COC(=O)CSc3ccc(C)cc3)nc2s1	.	.	6.6%	.	.	.
COc1cccc(NC(=O)[C@H](Cc2ccccc2)n2c(=O)[nH]c3ccccc3c2=O)c1	.	.	15.5%	.	.	.
CCN(CC)c1cc2c(c3c1ccn3C)C1CCC2C1 (stereo not given)	0.6%	21.3	?	25.9µM*	6.3%	?
CC(C)CNC(=O)c1cccc(NC(=O)COc2ccc([N+](=O)[O-])cc2)c1	-27.4%	-8.5	-5.2%	13µM*	-17.1%	23.1µM*
CC1(C)CC(C)(c2ccc(O)cc2O)N(c2ccc3ccccc3c2)C(=S)N1 (stereo not given)	-23.0%	-11.5	17.8µM*	?	-23.5%	?
CC1=NOC2(CCCN(C(=O)c3ccccc3)C2)C1 (stereo not given)	.	.	9.6%[12.5 µM]	.	.	.
CSCC[C@H](NC(=O)c1cccc([N+](=O)[O-])c1C)c1nc2ccccc2[nH]1	0.9%	-0.1	1.3%	-26.4%	-9.1%	?
COc1ccccc1CNC(=O)CSc1nc(-c2ccccc2)cn1N	0.6%	0.2	-11.2%	?	-2.5%	-17.5%
COc1cc(C(O)c2nc(-c3ccc(N(C)C)cc3)cs2)ccc1F (stereo not given)	?	-61.6*	.	16.4µM*	-1.0%	23.1µM*
COc1cc2c(=O)n(CCc3ccccc3)c(=O)n(CC(=O)Nc3ccccc3)c2cc1OC	.	.	?	-14.0%	.	-14.4%
CCCCn1c(=O)[nH]c(=O)c2c1nc(-c1ccncc1)n2CC(C)C	.	.	2.7%	.	.	.
COc1ccc(C(=O)N2CC(=O)Nc3ccc(C)cc3C2c2ccc(F)cc2)c(OC)c1 (stereo not given)	.	.	-28.7%	20.6µM*	.	?
Cc1cc(-n2c(C)cc(C(=O)CSc3nnc(COc4ccc(Cl)cc4)o3)c2C)no1	.	.	-0.4%	.	.	.
CCOc1ccccc1NC(=O)COc1coc(CN2CCc3ccccc3C2)cc1=O	-3.8%	-12.4	-4.9%	?	-3.2%	13µM*
CCOc1ccc2c(=O)c(Oc3ccccc3OC)c(C)oc2c1	.	.	12.5%	.	.	.
Cc1cccc(N2C(=O)CS(=O)(=O)C23C(=O)N(Cc2c(F)cccc2Cl)c2ccccc23)c1 (stereo not given)	.	.	-9.7%	20.6µM*	.	23.1µM*
CC(C)c1ccc(NC(=S)NNC(=O)C2CC2)cc1	4.0%	-0.5	0.0%	-1.6%	5.7%	14.6%
CC(=O)c1cccc(NS(=O)(=O)c2ccc(NC(=O)N3CCCCC3)cc2)c1	-29.5%	9.5	5.0%	5.17µM*	?	9.2µM*
Cc1ccc(-c2nc3c4ccccc4ccn3c2Cc2ccsc2)cc1	3.4%	0.0	26.7%	16.4µM*	-2.4%	?
CS(=O)(=O)c1ccc(C(=O)NCC2(N3CCOCC3)CCCCC2)cc1	1.3%	-5.6	0.9%	6.2%	5.5%	-15.1%
Cc1cccc(C(=O)N2CCC3(CC2)N=C(c2ccc(Cl)cc2)NO3)c1	.	.	0.1%	.	.	.
CSc1cccc(NC(=O)c2ccc3c(c2)NC(=O)CS3)c1	.	.	-23.3%	.	.	.
SMILES	HT1080 IDH1KD tx	IL1B secr inh	12-LOX inh	TDP1 cell CPT	HT1080NT lethal	TDP1 cell noCPT
Brc1ccc(-c2ccc(/C=N/Nc3nncc(-c4ccccc4)n3)o2)cc1	14.4%	-2.8	0.5%	?	4.2%	18.4µM*
Cc1[nH]c(-c2ccc(F)cc2)cc1C(=O)N1CCN(c2cccc(Cl)c2)CC1	?	-87.3*	-11.4%	-8.4%	?	16.4µM*
CC(=O)Nc1cccc(-c2ccnc3c2CC(C(=O)NCc2cccc(Cl)c2)O3)c1 (stereo not given)	?	51.2	-18.4%	3.26µM*	?	4.11µM*
C[S+](=O)([O-])NCCn1ccc2cc(OC3CCN(c4ncccn4)CC3)cnc21	.	.	7.5%[176 µM]	.	.	.
Cc1ccc(C)c(NC(=O)C(Sc2ccc(S(=O)(=O)N3CCOCC3)cn2)c2ccccc2)c1 (stereo not given)	.	.	-4.1%	.	.	.
CC(C)CSc1nnc(CNC(=O)c2ccccn2)n1C	.	.	0.3%	4.2%	.	-7.1%
CC(=O)Nc1cc(-c2ccc(C(=O)NC3CC3)cc2)cn2c(-c3cccc(C(F)(F)F)c3)cnc12	16.4µM*	-52.6*	?	?	?	23.1µM*
COc1ccc2nc(C(F)(F)Cl)c(C#N)c(N)c2c1	-18.2%	-72.5*	-77.0%	?	-9.6%	?
Fc1cc(F)cc(NC(=S)Nc2ccccc2N2CCOCC2)c1	-4.5%	-8.8	-21.2%	-14.9%	4.7%	25.9µM*
OC(c1ccc(F)c(F)c1)c1nc(-c2ccc3c(c2)OCO3)cs1 (stereo not given)	-25.3%	-15.5	?	20.6µM*	-7.5%	?
Cc1cc(C)c2nc(N(Cc3cccnc3)C(=O)CCS(=O)(=O)c3ccccc3)sc2c1	.	.	-24.4%	4.61µM*	.	4.61µM*
Cc1cc(C)c(NC(=O)c2sc3nc4c(cc3c2N)C(=O)CC(C)(C)C4)c(C)c1	-0.6%	-22.9	-14.4%	?	3.4%	18.4µM*
COc1cccc(C=NNC(=S)NC2CC3CCC2C3)c1O (stereo not given)	.	.	-0.7%	.	.	.
Cc1ccc(-c2nc3nc4ccccc4nc3n2Cc2ccco2)cc1	11.7%	8.7	-23.4%	-18.3%	4.8%	?
